For 39 compounds, Potency results are on record in PubChem BioAssay (NCATS).

Structures are written as SMILES. Inconclusive results are not listed. Activity calls are given as the source filed them. The call rests on the fitted dose curve; in most records, active means well fitted curve in the direction sought with a large enough effect; inconclusive means small, poorly fitted or top-dose-only effect, or another doubt; inactive means no such curve, though single readings can be large; an effect the other way counts as inactive or inconclusive.

A short description of test [1]: qHTS of pediatric cancer cell lines to identify multiple opportunities for drug repurposing: Primary screen for BT-12 cells (AID 1347101). Further: nearly all actives have a fitted effect of over 25% in size. Further: potency means the concentration at half of the fitted maximal effect. The gist of the method: (§1)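 Cells (500-1,000/well) rested 5 h, then received compounds for 48 h; metabolically active cells were measured by CellTiter-Glo luminescence. Final concentrations spanned up to 46 µM (MIPE, 11-point) or 0.59 nM-46 µM (NPC, 8-point) in primary screens, 11-point in follow-ups.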
In general terms: Quantitative high-throughput screening tests each substance at several concentrations.

A short description of test [2]: qHTS of pediatric cancer cell lines to identify multiple opportunities for drug repurposing: Primary screen for OHS-50 cells (AID 1347103). Further: nearly all actives have a fitted effect of over 40% in size. Further: potency means the concentration at half of the fitted maximal effect. The gist of the method:
as §1

Test [3] is described as follows: qHTS of pediatric cancer cell lines to identify multiple opportunities for drug repurposing: Primary screen for RD cells (AID 1347104). Further: nearly all actives have a fitted effect of over 55% in size. Further: potency means the concentration at half of the fitted maximal effect. The gist of the method:
(§2)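 Following a 5-hour attachment period, cells at 500-1,000/well received compounds and were cultured for 48 hours. CellTiter-Glo was added and luminescence read to estimate viable, metabolically active cells.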

Test [4] in a line: qHTS of pediatric cancer cell lines to identify multiple opportunities for drug repurposing: Primary screen for Rh30 cells (AID 1347107). Further: nearly all actives have a fitted effect of over 75% in size. Further: potency means the concentration at half of the fitted maximal effect. The gist of the method: (§3)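 Viability after 48 h compound treatment at 37C, 500-1,000 cells/well, read as ATP luminescence with CellTiter-Glo. Primary screens used 11-point (MIPE, 0.78 nM-46 µM) or 8-point (NPC, 0.59 nM-46 µM) final concentrations; follow-up screens used 11-point dilutions.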

The nature of test [5]: qHTS of pediatric cancer cell lines to identify multiple opportunities for drug repurposing: Primary screen for LAN-5 cells (AID 1347100). Further: potency means the concentration at half of the fitted maximal effect. The gist of the method:
as §3

Test [6] can be described thus: qHTS of pediatric cancer cell lines to identify multiple opportunities for drug repurposing: Primary screen for Rh18 cells (AID 1347102). Further: nearly all actives have a fitted effect of over 65% in size. Further: potency means the concentration at half of the fitted maximal effect. The gist of the method: as §3
Test [7] in a line: qHTS of pediatric cancer cell lines to identify multiple opportunities for drug repurposing: Primary screen for MG 63 (6-TG R) cells (AID 1347105). Further: nearly all actives have a fitted effect of over 50% in size. Further: potency means the concentration at half of the fitted maximal effect. The gist of the method: as §2
A short description of test [8]: qHTS of pediatric cancer cell lines to identify multiple opportunities for drug repurposing: Primary screen for control Hh wild type fibroblast cells (AID 1347106).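 Further: series mostly up to about 46 µM; a drop in luminescence marks cytotoxicity and a rise apparent proliferation; nearly all actives have a fitted effect of over 55% in size.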 The gist of the method:
as §3

A short description of test [9]: qHTS of pediatric cancer cell lines to identify multiple opportunities for drug repurposing: Primary screen for NB1643 cells (AID 1347099). Further: nearly all actives have a fitted effect of over 50% in size. Further: potency means the concentration at half of the fitted maximal effect. The gist of the method: as §2

In the case of `Oc1ccc([C@H]2CNCc3c2ccc(O)c3O)cc1O`, the Potency result in test [1], in test [2], in test [3] and in [4] was “inactive” throughout.

For `CC(C)(C)OC(=O)c1ncn2c1[C@@H]1CCCN1C(=O)c1c(Br)cccc1-2`, the Potency result in [5], in test [1], in test [6], in test [2], in test [3] and in [7] was “inactive” throughout. The Potency entry in [8] and in [4] was “inactive” in each case.

For `CCO[C@H]1O[C@@H]2OC3(C)CC[C@H]4[C@H](C)CC[C@@H]([C@H]1C)[C@@]24OO3`, the Potency result in test [6], in test [7], in test [8] and in test [4] was “inactive” in each case. Further, the Potency in [2] was 13.8 µM (active).

As for `CN1C2CCC(C)(C)C1CC(OC(=O)C(O)(c1cccs1)c1cccs1)C2` (stereo not drawn), the Potency entry in test [5], in test [1], in [6], in test [3], in [7] and in test [8] was “inactive” throughout. For the same compound, in [4], the Potency entry was “inactive”.

As for `Clc1ccc(CO/N=C(\Cn2ccnc2)c2ccc(Cl)cc2Cl)c(Cl)c1`, the Potency entry in [9], in test [8] and in [4] was “inactive” each time. In addition, in test [5], the Potency was 23.7 µM (active).

Regarding `Cc1nc2ccccc2c(=O)n1-c1ccccc1Cl`, the Potency result in [5], in [1], in test [6], in [3] and in test [8] was “inactive” in each case.

Take `CC[C@]1(O)CC[C@H]2[C@@H]3CCC4=CCCC[C@@H]4[C@H]3CC[C@@]21C`: the Potency entry in test [9], in test [5], in test [3] and in [8] was “inactive” in each case.

On to `C[C@H](CN1CCOCC1)C(C(=O)N1CCCC1)(c1ccccc1)c1ccccc1`, for which the Potency in test [2] was 43.4 µM (active). Also, the Potency result in test [8] was “inactive”.

On to `C[N+]1(C)[C@@H]2CC[C@H]1CC(OC(=O)C(CO)c1ccccc1)C2` (stereo partly drawn), for which the Potency entry in [5], in test [1], in test [6], in test [2], in [3] and in test [7] was “inactive” throughout. Also, the Potency entry in test [8] was “inactive”.

Take `O=C1NCN(c2ccccc2)C12CCN(CCCOc1ccc(F)cc1)CC2`: the Potency entry in test [9], in test [5], in test [7], in [8] and in test [4] was “inactive” in each case. Also, the Potency in [1] was 11 µM (active); in test [2] it was 27.6 µM (active).

Consider `OC(O)C(Cl)(Cl)Cl`, for which the Potency entry in test [5], in test [1], in test [6], in test [2], in test [3] and in test [7] was “inactive” throughout. Besides, the Potency entry in test [8] and in test [4] was “inactive” in each case.

As to `C[C@]12Cc3nonc3C[C@@H]1CC[C@@H]1[C@@H]2CC[C@@]2(C)[C@H]1CC[C@]2(C)O`, the Potency entry in [9], in [6], in [8] and in test [4] was “inactive” in each case. For the same compound, in test [2], the Potency was 15.5 µM (active).

For `Clc1ccc(C(OCCN2CCCCC2)c2ccccc2)cc1` (stereo not drawn), the Potency entry in test [9], in [5], in test [6], in test [7] and in test [4] was “inactive” each time. Moreover, the Potency in [2] is 19.5 µM (active).

For the compound `N#Cc1nn(-c2c(Cl)cc(C(F)(F)F)cc2Cl)c(N)c1S(=O)C(F)(F)F` (stereo not drawn), the Potency is 12.3 µM (active) in test [1] and 24.6 µM (active) in [2]. The Potency result in test [6] is “inactive”.

As for `Cc1ccc([N+](=O)[O-])[c]2c1[O][Hg]2`, the Potency in test [9] was 0.596 µM (active); in [1] it was 2.76 µM (active); in test [6], 1.5 µM (active); in test [2] it was 0.55 µM (active); in test [3] it was 0.188 µM (active); in test [7] it was 1.33 µM (active). Moreover, the Potency in test [4] is 2.11 µM (active).

For the compound `CCC(OC(C)=O)C(CC(C)NC)(c1ccccc1)c1ccccc1` (stereo not drawn), the Potency in [5] is 43.7 µM (active); in test [1], 35.9 µM (active); in test [6] it was 39 µM (active); in test [2], 28.5 µM (active); in [3], 27.6 µM (active). Further, the Potency result in test [8] is “inactive”.

Regarding `CN(C)CCc1c[nH]c2ccccc12`, the Potency entry in test [5], in [1], in [6], in [3], in [7] and in test [8] was “inactive” each time. In addition, the Potency entry in test [4] was “inactive”.

Turning to `COc1cc(CC(C)N)c(OC)cc1Br` (stereo not drawn), the Potency entry in test [9], in test [6] and in test [4] was “inactive” each time. Besides, in test [7], the Potency was 17.9 µM (active).

`CCc1cc(OC)c(C[C@H](C)N)cc1OC`: the Potency result in test [5], in [6], in test [2], in [7] and in test [8] was “inactive” throughout.

Turning to `CC(C)[N+](C)(CCC(C(N)=O)(c1ccccc1)c1ccccc1)C(C)C`, the Potency entry in test [5], in test [1], in test [6], in [2], in test [3] and in [4] was “inactive” each time.

For the compound `C#C[C@]1(O)CC[C@H]2[C@@H]3CCC4=CC(=O)CCC4=C3C=C[C@@]21CC`, the Potency entry in [5] is “inactive”.

With `CCC(=O)O[C@H]1CC[C@H]2[C@@H]3CCC4=CC(=O)CC[C@]4(C)[C@H]3CC[C@]12C`, the Potency entry in test [9], in test [1], in test [6], in [3], in test [7] and in test [4] was “inactive” each time.

Take `CC[C@H]1C[C@H]2[C@@H]3CCC4=CC(=O)CC[C@@H]4[C@H]3CC[C@]2(C)[C@H]1O`: the Potency result in test [5], in test [6], in test [3], in test [7] and in test [8] was “inactive” each time.

For `C[C@H]1C(=O)O[C@@H]2CCN3CC=C(COC(=O)[C@](C)(O)[C@]1(C)O)[C@H]23`, the Potency result in test [1], in test [6], in test [2], in test [3] and in test [7] was “inactive” throughout.

Regarding `O=C(CCl)c1ccc(Cl)cc1Cl`, the Potency in test [5] was 16.8 µM (active). Further, the Potency entry in test [6] and in [8] was “inactive” throughout.

Regarding `Cc1nnc2n1-c1sc(CCC(=O)N3CCOCC3)cc1C(c1ccccc1Cl)=NC2`, the Potency entry in [5], in [1], in test [6], in [2], in test [3] and in test [7] was “inactive” throughout. In test [8], the Potency result is “inactive”.

Consider `COc1ccc2c3c1O[C@H]1[C@@H](O)C=C[C@H]4[C@@H](C2)N(C)CC[C@@]341`, for which the Potency was 23.8 µM (active) in test [9], 33.7 µM (active) in [5], 44 µM (active) in [2] and 47.6 µM (active) in test [3]. Moreover, in test [4], the Potency entry is “inactive”.

As for `CCN(CC)C(C)C(=O)c1ccccc1` (stereo not drawn), the Potency result in test [5], in [1], in test [6], in [2], in test [3] and in test [7] was “inactive” each time. For the same compound, the Potency entry in [8] and in [4] was “inactive” throughout.

Consider `CC1COC2(c3ccccc3Cl)c3cc(Cl)ccc3NC(=O)CN12` (stereo not drawn), for which the Potency entry in test [9], in [6], in test [3], in [7], in test [8] and in test [4] was “inactive” each time. Further, the Potency in test [5] is 6.68 µM (active).

For the compound `C[C@]12C=CC(=O)C=C1CC[C@@H]1[C@@H]2CC[C@@]2(C)[C@H]1CC[C@]2(C)O`, the Potency entry in [5], in test [1], in test [6], in [3] and in [7] was “inactive” each time.

Take `CC1Sc2c(C(=O)O)c(=O)c3cc(F)c(N4CCNCC4)cc3n21` (stereo not drawn): the Potency entry in test [5], in test [1], in test [6], in test [2], in test [3] and in [4] was “inactive” each time.

With `Clc1ccc(CSC(Cn2ccnc2)c2ccc(Cl)cc2Cl)cc1` (stereo not drawn), the Potency in test [2] was 27.6 µM (active); in test [3], 23.7 µM (active).

On to `CN1[C@@H]2CC[C@H]1CC(OC(=O)c1cc(Cl)cc(Cl)c1)C2` (stereo partly drawn), for which the Potency entry in test [1], in test [6], in test [7], in [8] and in test [4] was “inactive” each time.

In the case of `COc1cc(C[C@@H](C)N)c(OC)cc1Br`, the Potency entry in test [5], in test [1], in [6] and in [8] was “inactive” each time.

In the case of `CCC(=O)C(CCN(C)C)(c1ccccc1)c1ccccc1`, the Potency result in [5], in test [3], in test [8] and in [4] was “inactive” in each case.

Consider `CC(=O)OC1(c2ccccc2)CCN(CCc2ccccc2)CC1`, for which, in test [9], the Potency result was “inactive”. The Potency was 32.4 µM (active) in [2] and 62.3 µM (active) in test [3].

As for `CC(CC(C#N)(c1ccccc1)c1ccccc1)N(C)C` (stereo not drawn), the Potency result in test [9], in test [5], in test [6], in test [8] and in test [4] was “inactive” in each case. For the same compound, the Potency was 28.2 µM (active) in test [2] and 54.5 µM (active) in test [3].

`Cc1nnc2n1-c1sc(CCc3ccc(CC(C)C)cc3)cc1C(c1ccccc1Cl)=NC2C` (stereo not drawn): the Potency in test [5] was 23.7 µM (active); in [1], 11 µM (active); in test [2], 21.9 µM (active). Further, the Potency result in test [8] was “inactive”.

Consider `Oc1ccc2[nH]cc(CCCCN3CC=C(c4ccccc4)CC3)c2c1`, for which the figures for the Potency in [5], in test [1] and in test [2] were 11.9 µM (active), 15.5 µM (active) and 27.6 µM (active), respectively. Also, the Potency result in test [7], in test [8] and in [4] was “inactive” each time.
